The record followed here is the supplement of paper PMC9694430.

What all share (assay): thermal shift delta Tm vs DMSO control; higher = stronger stabilization (binding)
Settings in all cases: 12.5 µM; protein concentration 2 µM

The subject of one test is LOC_OS01G57100-cb003. Summed up:
(§1)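 Purified, E. coli-expressed rice kinase domain constructs were tested by differential scanning fluorimetry in 96-well plates: 19.5 μl of 2 μM kinase in 100 mM potassium phosphate pH 7.5, 150 mM NaCl, 10% glycerol, 5 × SYPRO Orange, plus compound in DMSO. Fluorescence was read from 25°C to 95°C at 0.05°C/s. Melting temperatures came from Boltzmann fits, and the shift is the triplicate mean relative to protein with DMSO alone.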

The test system of the next test is LOC_OS01G60330-cb001. A digest of the protocol: as §1
In a further test the test system is LOC_OS01G60700-cb002. A digest of the protocol:
as §1

A further test deals with LOC_OS01G63280-cb003. Summed up:
as §1

The next test has as its system LOC_OS01G67340-cb003. A digest of the protocol: as §1
The next test relates to LOC_OS01G70970-cb002. A digest of the protocol:
as §1

For the next test, the system named is LOC_OS02G07810-cb001. Summed up:
as §1

The subject of another test is LOC_OS02G08530-cb003. Summed up: as §1
The next test concerns LOC_OS02G14120-cb001. A digest of the protocol:
as §1

The test system of a further test is LOC_OS02G17970-cb001. Summed up:
as §1

A further test deals with LOC_OS02G45750-cb003. A digest of the protocol:
as §1

Another test concerns LOC_OS02G54510-cb004. Summed up: as §1
Another test deals with LOC_OS03G04050-cb001. A digest of the protocol: as §1
For a further test, the system named is LOC_OS03G12390-cb001. Summed up:
as §1

A further test concerns LOC_OS03G27990-cb004. Summed up: as §1
For a further test, the system named is LOC_OS03G50450-cb001. A digest of the protocol: as §1
The test system of the next test is LOC_OS03G50810-cb003. A digest of the protocol: as §1
In the next test the test system is LOC_OS04G35114-cb001. A digest of the protocol: as §1
The test system of a further test is T1, LOC_OS04G38480-cb003.
T1 sequence (whole entry): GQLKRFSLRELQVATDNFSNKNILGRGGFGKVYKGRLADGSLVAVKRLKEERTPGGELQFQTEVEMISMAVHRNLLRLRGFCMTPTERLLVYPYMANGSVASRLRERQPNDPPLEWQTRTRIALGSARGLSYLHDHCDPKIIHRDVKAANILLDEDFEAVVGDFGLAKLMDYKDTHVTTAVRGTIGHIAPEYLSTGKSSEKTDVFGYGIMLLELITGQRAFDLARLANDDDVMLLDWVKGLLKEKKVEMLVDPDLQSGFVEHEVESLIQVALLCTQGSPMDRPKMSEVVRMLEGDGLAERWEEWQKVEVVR
A digest of the protocol:
as §1

For a further test, the system named is T2, LOC_OS04G41100-cb001.
T2 sequence (whole entry): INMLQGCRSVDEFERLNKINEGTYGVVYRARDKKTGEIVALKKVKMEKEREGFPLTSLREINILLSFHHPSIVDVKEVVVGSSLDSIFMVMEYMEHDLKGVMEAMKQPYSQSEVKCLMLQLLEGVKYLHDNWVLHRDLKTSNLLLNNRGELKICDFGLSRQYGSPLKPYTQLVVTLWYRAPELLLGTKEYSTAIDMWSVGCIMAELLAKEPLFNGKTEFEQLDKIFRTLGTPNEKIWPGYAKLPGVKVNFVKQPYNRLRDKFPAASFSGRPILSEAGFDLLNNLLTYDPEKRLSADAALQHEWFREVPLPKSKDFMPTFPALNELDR
Summed up:
as §1

The structures appear in SMILES notation.

As to `CCN1/C(=C/C(C)=O)Sc2ccc(OC)cc21`, the “thermal shift delta Tm” value came to 1.85 °C in the test with LOC_OS01G57100-cb003; 1.16 °C in the test with LOC_OS01G60330-cb001; 0.54 °C in the test with LOC_OS01G60700-cb002; 0.05 °C in the test with LOC_OS01G63280-cb003; 0.66 °C in the test on LOC_OS01G67340-cb003; 0.38 °C in the test on LOC_OS01G70970-cb002. In addition, the “thermal shift delta Tm” value was found to be 0.47 °C in the test on LOC_OS02G07810-cb001; 0.41 °C with LOC_OS02G08530-cb003; 0.43 °C with LOC_OS02G14120-cb001; 0.27 °C in the test with LOC_OS02G17970-cb001; 0.78 °C in the test on LOC_OS02G45750-cb003; 0.02 °C in the test with LOC_OS02G54510-cb004. In addition, the “thermal shift delta Tm” value was found to be 0.22 °C in the test with LOC_OS03G04050-cb001; 0.14 °C in the test with LOC_OS03G12390-cb001; 0.03 °C in the test on LOC_OS03G27990-cb004; 0.66 °C with LOC_OS03G50450-cb001; 0.32 °C in the test on LOC_OS03G50810-cb003; 0.67 °C in the test on LOC_OS04G35114-cb001. In addition, the results for the “thermal shift delta Tm” value with LOC_OS04G38480-cb003 and with LOC_OS04G41100-cb001 were 0.6 °C and 0.55 °C, respectively.
For the molecule `COc1ccc2[nH]cc(/C=C3\C(=O)Nc4ccc(NC(=O)CCN5CCCCC5)cc43)c2c1`, the “thermal shift delta Tm” value turned out to be 0.21 °C with LOC_OS01G57100-cb003; 1.51 °C in the test with LOC_OS01G60330-cb001; 1.62 °C with LOC_OS01G60700-cb002; 1.06 °C with LOC_OS01G63280-cb003; 1.09 °C with LOC_OS01G67340-cb003; 0.85 °C in the test with LOC_OS01G70970-cb002. Further, the “thermal shift delta Tm” value in the test with LOC_OS02G07810-cb001 came out at 0.83 °C; with LOC_OS02G08530-cb003, 1.82 °C; in the test with LOC_OS02G14120-cb001, 1.59 °C; in the test with LOC_OS02G17970-cb001, 1.88 °C; in the test with LOC_OS02G45750-cb003 it was 4.5 °C; in the test on LOC_OS02G54510-cb004, 0.79 °C. For the same molecule, the “thermal shift delta Tm” value turned out to be 0.56 °C with LOC_OS03G04050-cb001; 1.22 °C in the test on LOC_OS03G12390-cb001; 1.19 °C with LOC_OS03G27990-cb004; 0.34 °C in the test with LOC_OS03G50450-cb001; 3.45 °C with LOC_OS03G50810-cb003; 5.49 °C in the test with LOC_OS04G35114-cb001. In addition, the figures for the “thermal shift delta Tm” value with LOC_OS04G38480-cb003 and in the test with LOC_OS04G41100-cb001 were 2.41 °C and 0.9 °C, respectively.
Regarding `O=C(NOCC1CC1)c1ccc(F)c(F)c1Nc1ccc(I)cc1Cl`, the “thermal shift delta Tm” value in the test with LOC_OS01G57100-cb003 came to 2.41 °C; in the test with LOC_OS01G60330-cb001, 2.82 °C; with LOC_OS01G60700-cb002 it was 2.16 °C; in the test with LOC_OS01G63280-cb003, 0.93 °C; in the test with LOC_OS01G67340-cb003 it was 0.18 °C; in the test on LOC_OS01G70970-cb002, 1.09 °C. Also, the “thermal shift delta Tm” value in the test on LOC_OS02G07810-cb001 is 1.23 °C; in the test on LOC_OS02G08530-cb003, 1.11 °C; in the test on LOC_OS02G14120-cb001, 1.97 °C; in the test with LOC_OS02G17970-cb001 it was 1.54 °C; in the test on LOC_OS02G45750-cb003, 0.27 °C; with LOC_OS02G54510-cb004, -0.05 °C. In addition, the “thermal shift delta Tm” value worked out at 1.06 °C in the test on LOC_OS03G04050-cb001; 0.75 °C in the test with LOC_OS03G12390-cb001; 0.28 °C in the test with LOC_OS03G27990-cb004; 0.46 °C with LOC_OS03G50450-cb001; 0.83 °C in the test on LOC_OS03G50810-cb003; 0.12 °C in the test with LOC_OS04G35114-cb001. Further, the “thermal shift delta Tm” value in the test on LOC_OS04G38480-cb003 is 1.28 °C; with LOC_OS04G41100-cb001, 0.9 °C.
Regarding `O=c1cc(-c2cccc3c2Sc2ccccc2S3)oc(N2CCOCC2)c1`, the “thermal shift delta Tm” value in the test on LOC_OS01G57100-cb003 was 0.21 °C; with LOC_OS01G60330-cb001 it was 1.07 °C; in the test on LOC_OS01G60700-cb002, 0.76 °C; in the test with LOC_OS01G63280-cb003 it was 0.32 °C; with LOC_OS01G67340-cb003, -0.52 °C; with LOC_OS01G70970-cb002, -0.34 °C. Further, the “thermal shift delta Tm” value in the test on LOC_OS02G07810-cb001 is 0.78 °C; with LOC_OS02G08530-cb003, 0.47 °C; with LOC_OS02G14120-cb001, 0.45 °C; in the test on LOC_OS02G17970-cb001, 0.59 °C; in the test on LOC_OS02G45750-cb003, 0.06 °C; in the test on LOC_OS02G54510-cb004 it was -0.02 °C. Further, the “thermal shift delta Tm” value was 0.45 °C in the test with LOC_OS03G04050-cb001; 0.59 °C in the test with LOC_OS03G12390-cb001; -0.19 °C in the test on LOC_OS03G27990-cb004; -0.07 °C in the test on LOC_OS03G50450-cb001; 0.13 °C in the test on LOC_OS03G50810-cb003; -0.05 °C with LOC_OS04G35114-cb001. Also, the results for the “thermal shift delta Tm” value with LOC_OS04G38480-cb003 and in the test on LOC_OS04G41100-cb001 were 1.71 °C and 0.74 °C, respectively.
Regarding `CC1=C(C(=O)Nc2cc3cn[nH]c3cc2F)C(c2ccc(C(F)(F)F)cc2)CC(=O)N1` (stereo not given), the “thermal shift delta Tm” value is 1.21 °C with LOC_OS01G57100-cb003; 0.48 °C with LOC_OS01G60330-cb001; 0.2 °C in the test with LOC_OS01G60700-cb002; 2.09 °C with LOC_OS01G63280-cb003; -0.48 °C with LOC_OS01G67340-cb003; 0.04 °C in the test with LOC_OS01G70970-cb002. Besides, the “thermal shift delta Tm” value in the test with LOC_OS02G07810-cb001 came to 0.72 °C; in the test with LOC_OS02G08530-cb003, 0.55 °C; in the test on LOC_OS02G14120-cb001 it was 0.25 °C; in the test on LOC_OS02G17970-cb001 it was 0.19 °C; in the test on LOC_OS02G45750-cb003 it was 0.16 °C; in the test on LOC_OS02G54510-cb004, 0.13 °C. For the same molecule, the “thermal shift delta Tm” value in the test with LOC_OS03G04050-cb001 is 0.03 °C; with LOC_OS03G12390-cb001, 0.32 °C; with LOC_OS03G27990-cb004, -0.07 °C; in the test with LOC_OS03G50450-cb001, 0.15 °C; in the test on LOC_OS03G50810-cb003, 0.56 °C; in the test with LOC_OS04G35114-cb001, 0.15 °C. The “thermal shift delta Tm” value in the test with LOC_OS04G38480-cb003 came out at 0 °C; in the test with LOC_OS04G41100-cb001, 0.48 °C.
For the molecule `O=C(Cc1ccc(-c2ccc(OCCN3CCOCC3)cc2)cn1)NCc1ccccc1`, the “thermal shift delta Tm” value in the test on LOC_OS01G57100-cb003 is 1.17 °C; in the test on LOC_OS01G60330-cb001, 0.12 °C; in the test on LOC_OS01G60700-cb002, 1.18 °C; in the test with LOC_OS01G63280-cb003 it was 0.26 °C; in the test on LOC_OS01G67340-cb003, 0.62 °C; in the test with LOC_OS01G70970-cb002, 0.16 °C. Further, the “thermal shift delta Tm” value came out at 0.92 °C in the test with LOC_OS02G07810-cb001; 0.7 °C in the test on LOC_OS02G08530-cb003; 0.08 °C in the test with LOC_OS02G14120-cb001; 1.17 °C in the test with LOC_OS02G17970-cb001; 0.29 °C in the test on LOC_OS02G45750-cb003; 0.08 °C in the test on LOC_OS02G54510-cb004. Moreover, the “thermal shift delta Tm” value with LOC_OS03G04050-cb001 was 0.31 °C; with LOC_OS03G12390-cb001, 0.07 °C; with LOC_OS03G27990-cb004, 0.38 °C; with LOC_OS03G50450-cb001, 0.47 °C; in the test on LOC_OS03G50810-cb003, 0.43 °C; with LOC_OS04G35114-cb001, 0.43 °C. Further, the entries for the “thermal shift delta Tm” value with LOC_OS04G38480-cb003 and in the test with LOC_OS04G41100-cb001 were 0.12 °C and 0.27 °C, respectively.
